CYP2C19 inhib = inhibitors of human CYP2C19; P33261; CYP2C19 Supersomes, luciferin-H EGE luminescence, 30 min; inhibition, % at 5 µM; 96,000 tested, 21% active; AID 778;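 active means CYP2C19 inhibition above a set limit at 5 µM in the primary screen, cut at about 50% in these data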;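 further: plate controls were negative control wells for no effect and 2.5 mM tranylcypromine positive control for full effect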
Target sequence (P33261 whole entry, looked up): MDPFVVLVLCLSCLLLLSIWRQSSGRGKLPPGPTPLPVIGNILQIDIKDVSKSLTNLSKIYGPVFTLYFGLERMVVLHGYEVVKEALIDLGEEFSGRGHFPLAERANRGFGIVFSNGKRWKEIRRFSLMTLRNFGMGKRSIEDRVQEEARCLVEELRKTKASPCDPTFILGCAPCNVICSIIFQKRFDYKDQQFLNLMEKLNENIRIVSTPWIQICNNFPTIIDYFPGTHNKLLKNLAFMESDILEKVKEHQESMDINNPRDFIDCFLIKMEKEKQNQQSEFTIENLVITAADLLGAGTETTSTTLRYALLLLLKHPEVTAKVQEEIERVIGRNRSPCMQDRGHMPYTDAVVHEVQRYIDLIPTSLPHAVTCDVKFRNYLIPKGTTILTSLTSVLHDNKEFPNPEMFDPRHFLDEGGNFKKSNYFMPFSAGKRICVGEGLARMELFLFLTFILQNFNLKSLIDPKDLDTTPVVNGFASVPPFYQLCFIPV
CYP2C9 inh = inhibitors of human CYP2C9. CYP2C9 Supersomes, luciferin-H conversion, luminescence. inhibition, % at 5 µM. 96,000 tested, 20% active. AID 777;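 active means blocking of liver enzyme CYP2C9 beyond about 50% at 5 µM, limit read from the data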
PostGolgi ctrl = growth of the yeast control strain, post-Golgi counter-screen | efflux-deficient yeast background strain, growth absorbance A615, 16 h | 98,000 tested, 5% active | inhibition, % at 10 µM
PostGolgi yeast = growth inhibition of a yeast mutant, post-Golgi transport screen | 98,000 tested, 0.9% active | inhibition, % at 10 µM | post-Golgi transport phenotypic cell assay | AID 739;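 further: yeast cells grown in 1536-well plates; yeast grown about 18 h at 30C before absorbance read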
CYP2C9 activ = CYP2C9 (human) activation; P11712; recombinant CYP2C9, luciferin-H conversion, luminescence; hits give high values; factor 1 = untreated enzyme, 0 = blocked; activation factor at 5 µM; 96,000 tested, 1.4% active; AID 1024;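 active means activation factor of 2 or more for CYP2C9 at a 5 µM dose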;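 further: 0 = sulfaphenazole-blocked wells and 1 = vehicle-only wells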
CYP2C19 activ = activators of human cytochrome P450 2C19. P33261. recombinant CYP2C19, luciferin-H EGE luminescence; hits give high values; 0 = fully inhibited enzyme, 1 = untreated enzyme. activation factor at 5 µM. 96,000 tested, under 10 active;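 active means activation factor of at least 2 at 5 µM in the primary screen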;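 further: 0 = wells with 2.5 mM tranylcypromine and 1 = vehicle-only wells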
* = called active by the depositor; . = no result given. This is a sample that favours compounds with a hit; in the whole collection about 32% have one here. Unless noted, no stated cut-off is given here; in the data, active means inhibition above about 30%; inactive means the rest.

SMILES	CYP2C19 inhib	CYP2C9 inh	PostGolgi ctrl	PostGolgi yeast	CYP2C9 activ	CYP2C19 activ
CCOCCCn1c(=S)[nH]c2cc(C(=O)NCCOC)ccc2c1=O	8.5	7.1	11.6	2.4	0.9	0.9
Cc1cc2cc(CNS(=O)(=O)c3ccccc3)ccc2n1C	100.1*	74.3*	-10.4	2.4	0.3	0
CCc1ccc2[nH]c(=O)c(C(c3nnnn3CCOC)N3CCN(c4ccccc4F)CC3)cc2c1 (stereo not drawn)	53.8*	17.3	16.9	3.4	0.8	0.5
O=C(Nc1nn[nH]n1)C12CC3CC(CC(C3)C1)C2	3.0	-1.6	5.0	0.0	1	1
O=C(C1CC1)N1CCc2cc(Br)cc(S(=O)(=O)N3CCN(c4ccccn4)CC3)c21	72.4*	94.8*	2.4	3.8	0.1	0.3
Cc1nn(C)c(C(=O)Nc2ccn(Cc3c(F)c(F)cc(F)c3F)n2)c1[N+](=O)[O-]	45.6	49.4	-3.0	0.6	0.5	0.5
Nc1cc(C(=O)O)ccc1N1CCCCCC1	-5.4	-10.6	-3.8	-9.3	1.1	1.1
Cc1cc(C)c(S(=O)(=O)Nc2nnc(C)s2)c(C)c1	-1.7	86.4*	3.7	-11.7	0.1	1
COc1ccc(-c2[nH]c(-c3cccc(OC)c3)nc2SCC(=O)NCc2ccco2)cc1	94.5*	83.9*	8.5	-4.0	0.2	0.1
Cc1cc(=O)[nH]c(SCCCOc2ccc(F)cc2)n1	13.5	1.0	11.9	0.0	1	0.9
C=CCn1c(C)cc(C(=O)CSc2nc3ccccc3c(=O)[nH]2)c1C	23.5	27.7	89.0*	24.8	0.7	0.8
O=c1cc(CO)occ1OCc1ccccc1	-10.7	-7.1	2.7	-1.8	1.1	1.1
CC(C)C(C(=O)NCc1ccco1)N(C(=O)CNS(=O)(=O)c1ccccc1)C1CCCC1 (stereo not drawn)	6.7	-18.8	4.8	2.8	1.2	0.9
COCCNC(=O)c1ccc(NS(=O)(=O)c2cc(C)ccc2C)cc1	2.7	22.8	1.4	-9.8	0.8	1
Cc1ccc(-c2noc(CCC(=O)Nc3ccccc3C)n2)cc1	20.3	37.2	11.4	-2.7	0.6	0.8
Cc1ccc(N(CC(=O)O)S(=O)(=O)c2cccc3nonc23)cc1	6.4	14.4	9.3	-3.0	0.9	0.9
CCOC(=O)c1cc2cc(F)ccc2nc1C	28.0	10.8	3.4	-5.6	0.9	0.7
COC(=O)c1ccc2c(c1)C(C)(C)C(/C=C/c1ccccc1O)=[N+]2C	41.8	58.6*	6.0	-1.6	0.4	0.6
Cc1cccc(NC(=O)C(c2cccc([N+](=O)[O-])c2)N2CCCCC2)c1 (stereo not drawn)	51.8*	29.3	24.9	16.9	0.7	0.5
COc1cccc(C2N(c3cccc(Cl)c3)C(=O)C3CCCN32)c1OC (stereo not drawn)	78.0*	69.8*	5.3	4.0	0.3	0.2
CCOC(=O)N1CCC(NC(=O)C2CCN(S(=O)(=O)c3cccs3)CC2)CC1	8.7	22.0	-2.3	0.8	0.8	0.9
CCCn1c(NCc2ccc3c(c2)OCO3)nc2ccccc21	59.1*	29.7	-2.9	1.1	0.7	0.4
O=C(NN1C(=O)c2ccccc2NC1c1ccccn1)c1ccc(Br)cc1 (stereo not drawn)	-9.7	33.3	16.5	-2.8	0.7	1.1
C1=Nc2c(Nc3ccccc3)ncnc2Oc2ccccc21	54.0*	61.9*	22.8	-4.3	0.4	0.5
CC(NC(=O)N(Cc1ccccc1)Cc1ccc2c(c1)OCO2)(C(F)(F)F)C(F)(F)F	85.9*	92.9*	3.3	-2.9	0.1	0.1
SMILES	CYP2C19 inhib	CYP2C9 inh	PostGolgi ctrl	PostGolgi yeast	CYP2C9 activ	CYP2C19 activ
CC(=O)NC1C(=O)N(CCc2ccccc2)c2ccc(Br)cc21 (stereo not drawn)	80.4*	15.0	22.8	0.6	0.8	0.2
Cc1nc(N2CCOCC2)[nH]c(=O)c1CCC(C)C	-10.4	-31.0	9.6	1.9	1.3	1.1
C=CCn1c(SCc2c(C)noc2C)nc2sc(C)c(C)c2c1=O	19.6	56.4*	34.9*	-4.3	0.4	0.8
CCCS(=O)(=O)NCc1ccc2c(c1)cc(C)n2C	.	.	10.9	-0.9	.	.
CNc1oc(Cc2ccccc2)nc1S(=O)(=O)c1ccccc1	0.5	-19.7	3.5	5.5	1.2	1
COc1nc(-c2ccccc2)c2c(c1C#N)CC(C)(C)OC2	78.2*	47.3	6.1	17.7	0.5	0.2
Cc1ccc(-c2ccc(/C=N/NC(=S)Nc3ccccc3)o2)cc1[N+](=O)[O-]	65.3*	53.2*	21.4	-19.2	0.5	0.3
CN(C)CCOc1nc(-c2ccccc2)nc2c1oc1ccccc12	-5.4	2.7	1.2	6.6	1	1.1
C=C(C)CSc1nc2c(cc1C#N)CCC2	79.8*	44.8	-0.3	-1.9	0.6	0.2
O=C(c1cc(-c2cccs2)nc2ccccc12)N1CCN(S(=O)(=O)c2ccccc2)CC1	83.8*	94.2*	26.8	7.2	0.1	0.2
Cc1noc(NS(=O)(=O)c2ccc(NC(=O)c3ccc(Br)o3)cc2)c1C	-1.5	8.9	-4.6	3.6	0.9	1
Cc1cccc(NC(=O)CC2CCC2)c1	27.4	-6.6	-2.5	3.1	1.1	0.7
c1ccc(Oc2cccc(CN3CCOCC3)c2)cc1	77.1*	16.1	13.1	12.1	0.8	0.2
COc1ccc(C2N=C(c3ccccc3)C(C)(C)N2O)cc1OC (stereo not drawn)	31.6	2.3	0.0	-6.3	1	0.7
O=C(NCCCn1ccnc1)c1cn(-c2ccccc2)nc1-c1ccc(F)cc1	95.7*	99.6*	-1.1	-0.5	0	0
CC(NS(=O)(=O)c1ccc(Cl)cc1)C(=O)NCc1ccco1 (stereo not drawn)	65.8*	30.8	6.5	-0.8	0.7	0.3
CCOC(=O)CN1C(=O)C(C)(C)Oc2ccc(C(=O)Nc3ccccc3)cc21	7.1	49.6	14.7	8.6	0.5	0.9
CCOc1cc(C(=O)NCc2ccncc2)cc(OCC)c1OCC	83.8*	92.5*	8.0	2.6	0.1	0.2
COc1cc(C)c(S(=O)(=O)NCc2cccs2)cc1C	98.6*	66.3*	7.8	-6.7	0.3	0
COc1ccc(-c2cc(C(F)(F)F)n3nc(C(=O)N4CCOCC4)nc3n2)cc1	-11.8	-2.7	-4.9	-10.1	1	1.1
Cc1nnc(NC(=O)C2(c3ccccc3)CCOCC2)s1	50.4*	18.0	1.3	0.8	0.8	0.5
CCOC(=O)c1cc(-c2ccc(/C=C3/C(=O)NC(=O)C(C#N)=C3C)o2)ccc1Cl	19.1	71.2*	4.2	-8.5	0.3	0.8
CCCc1nc(N)sc1C(=O)OCC	54.6*	21.1	1.1	-3.3	0.8	0.5
CCNC(=O)CSc1nc2cc(OC)c(OC)cc2c(=O)n1CCC1=CCCCC1	51.6*	52.3*	.	.	0.5	0.5
